Data as given in PubChem BioAssay (EPA / NIEHS).
“And” between values parts separate entries of the source, which are not always exact repeats. Equal entries are not always repeated. Inconclusive results are not listed. More than one record can exist for a structure, and the calls need not agree. The source made the active and inactive calls. Rule for the calls, unless noted: active = hit-call score of the fitted dose curve at least 0.9, where 1 is the maximum; inactive = score below 0.9.

Key:
[1] = biological target: Myc proto-oncogene protein (Homo sapiens) (UniProt P01106); experiment: ATG_Myc_CIS: Attagene CIS-FACTORIAL HepG2 Assay for human Myelocytomatosis (Myc) Proto-Oncogene Transcription Factor (AID 2282990); conditions: HepG2, Attagene cis-reporter transcription factor activity; actives raise or lower the signal
Procedure, shortened: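 DMSO-normalised, bidirectionally fitted reporter mRNA signal. HepG2 cells transfected with cis reporter constructs, treated 24 h; transcripts detected by RT-PCR, 6-FAM primer extension and CE.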

[2] = ATG_NF_kB_CIS: Attagene CIS-FACTORIAL HepG2 Assay for human Nuclear Factor Kappa B (NF-kB) (AID 2282991); conditions: HepG2 Attagene cis-factorial NF-kB reporter mRNA; actives raise or lower the signal
Procedure, shortened: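 DMSO served as negative control and baseline for bidirectional curve fitting. Transiently transfected HepG2 cells were dosed for 24 h, then reporter transcripts were measured by RT-PCR with capillary electrophoresis detection.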

[3] = ATG_NRF2_ARE_CIS: Attagene CIS-FACTORIAL HepG2 Assay for human Nuclear Factor Erythroid 2 Related Factor 2 (NFR2) response to Antioxidant Response Elements (ARE) (AID 2282992); conditions: HepG2 Attagene ARE/NRF2 reporter, transcription factor activity; actives raise or lower the signal;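 for AC50: reporter mRNA level measured by RT-PCR and capillary electrophoresis fluorescence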
Procedure, shortened: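 Multiplexed reporter mRNA profiling in HepG2 after a 24 h chemical exposure. Curves fitted in both directions relative to DMSO negative control.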

[4] = ATG_Oct_MLP_CIS: Attagene CIS-FACTORIAL HepG2 Assay for human Octamer-Binding Transcription Factor (Oct) (AID 2282993); conditions: HepG2 Attagene cis-factorial Oct reporter, mRNA; actives raise or lower the signal
Procedure, shortened: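 Using HepG2 cells bearing transfected cis-reporter constructs, mRNA induction was read after 24 h by fluorescent RT-PCR and capillary electrophoresis, with DMSO defining baseline for gain- or loss-of-signal fits.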

[5] = biological target: Cellular tumor antigen p53 (Homo sapiens) (UniProt P04637); experiment: ATG_p53_CIS: Attagene CIS-FACTORIAL HepG2 Assay for human p53 Transcription Factor (AID 2282994); conditions: HepG2 p53 cis-element reporter, Attagene mRNA; actives raise or lower the signal
Procedure, shortened: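 Multiplexed reporter mRNA assay in human HepG2 liver cells; cis-regulated units report endogenous factor activity. Values come from bidirectional curve fitting against DMSO negative control after 24 h treatment.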

[6] = biological target: human Peroxisome Proliferator-activated Receptor alpha (PPARa), PPARA (gene 5465) (UniProt Q07869); experiment: ATG_PPARa_TRANS: Attagene TRANS-FACTORIAL HepG2 Assay for human Peroxisome Proliferator-activated Receptor alpha (PPARa) (AID 2283001; active = hit-call score of the fitted dose curve at least 0.9, where 1 is the maximum;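 for AC50: potency for gain of reporter signal over DMSO so agonist or activator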)
Procedure, shortened: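 Gain-of-signal endpoint: reporter mRNA induction relative to DMSO, detected by fluorescent RT-PCR and capillary electrophoresis. HepG2 cells transiently carried GAL4-UAS-driven reporter units plus NR-Gal4 fusion; exposure lasted 24 h.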

[7] = biological target: human Peroxisome Proliferator-activated Receptor delta (PPARd), PPARD (gene 5467) (UniProt Q03181); experiment: ATG_PPARd_TRANS: Attagene TRANS-FACTORIAL HepG2 Assay for human Peroxisome Proliferator-activated Receptor delta (PPARd) (AID 2283002; active = hit-call score of the fitted dose curve at least 0.9, where 1 is the maximum)
Procedure, shortened: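 Measured quantity: GAL4-UAS reporter transcript induction in HepG2 after 24 h chemical dosing, with NR-Gal4 chimeras supplied by transient transfection. Detection by RT-PCR and capillary electrophoresis; upward fit against DMSO.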

[8] = biological target: Peroxisome proliferator-activated receptor gamma (Homo sapiens) (UniProt P37231); experiment: ATG_PPARg_TRANS: Attagene TRANS-FACTORIAL HepG2 Assay for human Peroxisome Proliferator-activated Receptor-gamma (PPARg) (AID 2283007; active = hit-call score of the fitted dose curve at least 0.9, where 1 is the maximum)
Procedure, shortened: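 Chimeric NR-Gal4 transactivation is measured in transiently transfected HepG2 cells by reporter mRNA induction at 24 h. Detection uses RT-PCR with fluorescent labelling and capillary electrophoresis; DMSO defines baseline.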

[9] = biological target: Nuclear receptor subfamily 1 group I member 2 (Homo sapiens) (UniProt O75469); experiment: ATG_PXR_TRANS: Attagene TRANS-FACTORIAL HepG2 Assay for human Pregnane X Receptor (PXR) (AID 2283008; active = hit-call score of the fitted dose curve at least 0.9, where 1 is the maximum)
Procedure, shortened: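 Measures mRNA induction of a GAL4-UAS-driven reporter in human HepG2 cells transiently expressing PXR fused to Gal4, following 24 h treatment. DMSO served as negative control and baseline.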

[10] = BSK_3C_TissueFactor: BioMAP Diversity Plus: 3C Assay for Tissue Factor Biomarker Activity (AID 2282997); conditions: BioMAP 3C HUVEC, tissue factor biomarker readout; actives raise or lower the signal
Procedure, shortened: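 Human vascular primary cells (umbilical vein endothelium) received test chemical; Tissue Factor was determined by ELISA at 24 h, and both gain and loss of signal versus DMSO were fitted.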

[11] = BSK_3C_uPAR: BioMAP Diversity Plus: 3C Assay for Urokinase-type plasminogen activator receptor (uPAR) Biomarker Activity (AID 2282998); conditions: BioMAP 3C HUVEC, uPAR biomarker ELISA; actives raise or lower the signal
Procedure, shortened: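 In this endothelial cell-based assay, human umbilical vein primary cells were treated with chemicals and harvested at 24 h. uPAR was quantified using ELISA, with gains or losses fitted relative to DMSO controls.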

[12] = BSK_3C_VCAM1: BioMAP Diversity Plus: 3C Assay for Vascular cell adhesion molecule 1 (VCAM1) Biomarker Activity (AID 2282999); conditions: BioMAP 3C HUVEC, VCAM1 ELISA, cytokine-stimulated; actives raise or lower the signal
Procedure, shortened: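 Human umbilical vein endothelial cells were dosed with compound for 24 h, after which cell-surface VCAM-1 was quantified by ELISA. Bidirectional curve fitting used DMSO as negative control and activity baseline.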

[13] = BSK_4H_Eotaxin3: BioMAP Diversity Plus: 4H Assay for Eotaxin 3 Biomarker Activity (AID 2283000); conditions: primary human endothelial cells (HUVEC); actives raise or lower the signal
Procedure, shortened: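 Readout is Eotaxin-3 (CCL26) level by ELISA in primary human umbilical vein endothelial cells harvested 24 h after chemical exposure; activity fitted in both directions against DMSO control.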

[14] = read-out: Intercellular Adhesion Molecule 1 (ICAM1), ICAM1 (gene 3383); experiment: BSK_3C_ICAM1: BioMAP Diversity Plus: 3C Assay for Intercellular Adhesion Molecule 1 (ICAM1) Biomarker Activity (AID 2283003); conditions: primary human endothelial cells (HUVEC); actives raise or lower the signal
Procedure, shortened: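 ICAM-1 levels measured by ELISA after HUVEC cultures in the 3C system had been dosed for 24 h. Gain or loss of signal relative to DMSO was fitted in both directions.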

[15] = BSK_3C_Proliferation: Cell Proliferation Assessment in the BioMAP Diversity Plus: 3C Assay (AID 2283006); conditions: primary human endothelial cells (HUVEC);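 for AC50: potency may reflect either rise or fall in cell number versus DMSO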
Procedure, shortened: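 Read-out is total protein by SRB absorbance at 560 nm, taken as a proxy for relative cell number. Primary human umbilical vein endothelium cultured below confluence was dosed for 48 h, TCA-fixed and SRB-stained; curves were fitted bidirectionally versus DMSO.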

[16] = biological target: human Retinoic Acid Receptor beta (RARb), RARB (gene 5915) (UniProt P10826); experiment: ATG_RARb_TRANS: Attagene TRANS-FACTORIAL HepG2 Assay for human Retinoic Acid Receptor beta (AID 2283004; active = hit-call score of the fitted dose curve at least 0.9, where 1 is the maximum)
Procedure, shortened: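 Readout is reporter mRNA induction: RNA reverse-transcribed, PCR-amplified, FAM-labelled, HpaI-cut and resolved by capillary electrophoresis. Transiently transfected HepG2 cells carrying exogenous NR–Gal4 chimeras were dosed for 24 h; activity fitted upward relative to DMSO.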

[17] = biological target: human Retinoic Acid Receptor gamma (RARg), RARG (gene 5916) (UniProt P13631); experiment: ATG_RARg_TRANS: Attagene TRANS-FACTORIAL HepG2 Assay for human Retinoic Acid Receptor gamma (RARg) (AID 2283009; active = hit-call score of the fitted dose curve at least 0.9, where 1 is the maximum)
Procedure, shortened: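 Transient transfection of HepG2 with multi-reporter constructs, then 24 h chemical treatment. Total RNA isolated, reverse-transcribed, PCR-amplified, fluorescently labelled and resolved by capillary electrophoresis; activity scored as mRNA induction versus DMSO.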

[18] = biological target: human RAR-related Orphan Receptor gamma (RORg), RORC (gene 6097) (UniProt P51449); experiment: ATG_RORg_TRANS: Attagene TRANS-FACTORIAL HepG2 Assay for human RAR-related Orphan Receptor gamma (RORg) (AID 2283011; active = hit-call score of the fitted dose curve at least 0.9, where 1 is the maximum)
Procedure, shortened: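 Transient MRTU transfection of HepG2 (TRANS format, exogenous NR-Gal4 chimera). 24 h dosing. Total RNA → oligo(dT) RT → PCR → 6-FAM labelling → HpaI cut → CE. Gain vs DMSO.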

[19] = biological target: human RAR-related Orphan Receptor beta (RORb), RORB (gene 6096) (UniProt Q92753); experiment: ATG_RORb_TRANS: Attagene TRANS-FACTORIAL HepG2 Assay for human RAR-related Orphan Receptor beta (RORb) (AID 2283010; active = hit-call score of the fitted dose curve at least 0.9, where 1 is the maximum)
Procedure, shortened: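 Readout is reporter-gene mRNA induction, detected as fluorescence after RT-PCR and capillary electrophoresis, fitted for gain of signal against DMSO controls. Transiently transfected HepG2 liver cells carrying GAL4-UAS reporter constructs were treated for 24 hours.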

Measured: AC50

Sequence of Myc proto-oncogene protein (Homo sapiens) (P01106 whole entry, looked up): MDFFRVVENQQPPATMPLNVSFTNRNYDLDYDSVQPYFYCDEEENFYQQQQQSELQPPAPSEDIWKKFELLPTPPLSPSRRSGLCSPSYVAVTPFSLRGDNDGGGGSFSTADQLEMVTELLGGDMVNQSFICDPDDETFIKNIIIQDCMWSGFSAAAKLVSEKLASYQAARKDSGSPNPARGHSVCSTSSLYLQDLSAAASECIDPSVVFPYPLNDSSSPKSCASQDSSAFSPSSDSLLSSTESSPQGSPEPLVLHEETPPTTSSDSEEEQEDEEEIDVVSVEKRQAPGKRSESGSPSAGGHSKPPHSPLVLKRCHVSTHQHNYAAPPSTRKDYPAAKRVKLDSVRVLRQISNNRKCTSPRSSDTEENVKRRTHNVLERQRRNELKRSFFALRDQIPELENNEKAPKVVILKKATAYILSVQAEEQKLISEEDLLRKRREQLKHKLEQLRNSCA
Sequence of human Retinoic Acid Receptor gamma (RARg), RARG (gene 5916) (P13631 whole entry, looked up): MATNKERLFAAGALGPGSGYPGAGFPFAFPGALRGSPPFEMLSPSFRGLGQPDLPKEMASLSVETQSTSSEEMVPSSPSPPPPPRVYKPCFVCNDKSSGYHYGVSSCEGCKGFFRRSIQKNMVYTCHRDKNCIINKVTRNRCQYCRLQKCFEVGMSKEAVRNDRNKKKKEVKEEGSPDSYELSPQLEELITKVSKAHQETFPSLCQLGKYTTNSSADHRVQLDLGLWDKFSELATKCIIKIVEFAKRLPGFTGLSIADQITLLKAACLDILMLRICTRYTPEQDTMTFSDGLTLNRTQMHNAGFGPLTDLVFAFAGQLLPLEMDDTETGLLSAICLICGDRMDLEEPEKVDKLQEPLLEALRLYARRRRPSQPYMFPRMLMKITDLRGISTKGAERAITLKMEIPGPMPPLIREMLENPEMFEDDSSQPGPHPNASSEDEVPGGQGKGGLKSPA
Sequence of human RAR-related Orphan Receptor gamma (RORg), RORC (gene 6097) (P51449 whole entry, looked up, the tested form may be a part): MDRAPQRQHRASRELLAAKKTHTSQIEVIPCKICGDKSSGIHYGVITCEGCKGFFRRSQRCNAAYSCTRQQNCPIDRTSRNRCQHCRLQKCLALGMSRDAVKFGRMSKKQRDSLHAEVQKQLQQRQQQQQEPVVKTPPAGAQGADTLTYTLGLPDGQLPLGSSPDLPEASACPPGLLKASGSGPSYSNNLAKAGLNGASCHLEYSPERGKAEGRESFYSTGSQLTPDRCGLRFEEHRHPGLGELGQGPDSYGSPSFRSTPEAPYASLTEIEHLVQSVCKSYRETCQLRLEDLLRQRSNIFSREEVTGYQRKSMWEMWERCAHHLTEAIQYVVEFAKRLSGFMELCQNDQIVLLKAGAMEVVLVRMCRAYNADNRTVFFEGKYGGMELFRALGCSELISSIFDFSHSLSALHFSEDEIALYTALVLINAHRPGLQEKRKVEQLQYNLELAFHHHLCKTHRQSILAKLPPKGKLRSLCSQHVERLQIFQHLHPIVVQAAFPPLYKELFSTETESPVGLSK
Sequence of Nuclear receptor subfamily 1 group I member 2 (Homo sapiens) (O75469 whole entry, looked up, the tested form may be a part): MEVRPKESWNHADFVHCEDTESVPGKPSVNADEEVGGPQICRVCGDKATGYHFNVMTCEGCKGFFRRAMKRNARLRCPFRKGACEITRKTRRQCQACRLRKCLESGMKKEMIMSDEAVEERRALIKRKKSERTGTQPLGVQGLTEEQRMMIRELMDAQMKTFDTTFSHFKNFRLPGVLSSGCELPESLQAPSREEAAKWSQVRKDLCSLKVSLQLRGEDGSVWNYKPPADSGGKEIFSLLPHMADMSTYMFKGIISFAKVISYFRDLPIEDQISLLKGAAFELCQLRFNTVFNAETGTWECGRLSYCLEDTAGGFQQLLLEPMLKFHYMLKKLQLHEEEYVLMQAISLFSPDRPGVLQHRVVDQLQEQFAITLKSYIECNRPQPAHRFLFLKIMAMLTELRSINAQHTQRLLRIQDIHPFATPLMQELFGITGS
Sequence of Peroxisome proliferator-activated receptor gamma (Homo sapiens) (P37231 whole entry, looked up, the tested form may be a part): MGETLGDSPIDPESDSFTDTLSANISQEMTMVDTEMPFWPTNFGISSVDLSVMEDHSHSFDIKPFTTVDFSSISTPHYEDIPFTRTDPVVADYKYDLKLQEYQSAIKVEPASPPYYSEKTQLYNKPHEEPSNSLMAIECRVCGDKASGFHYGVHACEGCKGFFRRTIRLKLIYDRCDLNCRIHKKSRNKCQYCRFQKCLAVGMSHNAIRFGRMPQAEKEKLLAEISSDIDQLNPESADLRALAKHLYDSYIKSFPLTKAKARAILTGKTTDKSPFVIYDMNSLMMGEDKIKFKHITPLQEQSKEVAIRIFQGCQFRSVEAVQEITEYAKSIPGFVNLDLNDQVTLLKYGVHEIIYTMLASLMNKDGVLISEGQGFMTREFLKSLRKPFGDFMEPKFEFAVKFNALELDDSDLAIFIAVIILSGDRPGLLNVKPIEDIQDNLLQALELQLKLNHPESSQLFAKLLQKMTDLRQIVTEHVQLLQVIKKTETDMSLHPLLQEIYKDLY
Sequence of human Peroxisome Proliferator-activated Receptor alpha (PPARa), PPARA (gene 5465) (Q07869 whole entry, looked up, the tested form may be a part): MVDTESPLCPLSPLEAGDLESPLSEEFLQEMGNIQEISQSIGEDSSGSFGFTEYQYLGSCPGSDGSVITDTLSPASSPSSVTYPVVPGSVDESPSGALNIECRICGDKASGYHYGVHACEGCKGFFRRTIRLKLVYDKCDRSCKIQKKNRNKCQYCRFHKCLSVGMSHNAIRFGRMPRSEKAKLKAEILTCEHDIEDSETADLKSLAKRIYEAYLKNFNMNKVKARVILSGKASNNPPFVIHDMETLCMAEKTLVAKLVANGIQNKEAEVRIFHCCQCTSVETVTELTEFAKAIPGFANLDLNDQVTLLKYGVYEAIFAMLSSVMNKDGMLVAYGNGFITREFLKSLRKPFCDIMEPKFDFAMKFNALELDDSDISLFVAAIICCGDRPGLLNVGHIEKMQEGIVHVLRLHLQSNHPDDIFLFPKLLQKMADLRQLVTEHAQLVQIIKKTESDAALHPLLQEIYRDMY
Sequence of human RAR-related Orphan Receptor beta (RORb), RORB (gene 6096) (Q92753 whole entry, looked up, the tested form may be a part): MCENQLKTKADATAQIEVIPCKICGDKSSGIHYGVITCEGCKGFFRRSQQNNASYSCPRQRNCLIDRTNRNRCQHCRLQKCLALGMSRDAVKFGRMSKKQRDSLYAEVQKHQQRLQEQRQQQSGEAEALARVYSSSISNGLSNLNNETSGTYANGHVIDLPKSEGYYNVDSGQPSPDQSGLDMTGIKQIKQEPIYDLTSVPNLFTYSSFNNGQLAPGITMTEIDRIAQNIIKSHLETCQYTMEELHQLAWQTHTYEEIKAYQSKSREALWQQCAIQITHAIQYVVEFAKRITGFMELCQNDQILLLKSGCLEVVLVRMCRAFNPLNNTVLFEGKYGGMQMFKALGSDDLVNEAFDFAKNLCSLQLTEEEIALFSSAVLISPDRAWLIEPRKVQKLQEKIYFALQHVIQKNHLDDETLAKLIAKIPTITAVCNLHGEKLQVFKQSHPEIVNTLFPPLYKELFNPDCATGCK
Sequence of Cellular tumor antigen p53 (Homo sapiens) (P04637 whole entry, looked up): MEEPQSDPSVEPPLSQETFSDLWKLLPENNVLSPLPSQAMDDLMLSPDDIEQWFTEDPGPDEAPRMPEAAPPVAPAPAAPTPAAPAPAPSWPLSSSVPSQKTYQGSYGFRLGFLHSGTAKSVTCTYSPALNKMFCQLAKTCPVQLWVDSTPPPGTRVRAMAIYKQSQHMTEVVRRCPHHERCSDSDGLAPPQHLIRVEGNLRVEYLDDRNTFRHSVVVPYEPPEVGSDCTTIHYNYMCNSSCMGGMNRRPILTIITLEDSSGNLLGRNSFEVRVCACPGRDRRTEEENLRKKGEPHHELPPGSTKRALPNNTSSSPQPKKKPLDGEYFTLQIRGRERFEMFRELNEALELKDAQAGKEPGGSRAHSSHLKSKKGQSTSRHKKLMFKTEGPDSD
Sequence of human Peroxisome Proliferator-activated Receptor delta (PPARd), PPARD (gene 5467) (Q03181 whole entry, looked up, the tested form may be a part): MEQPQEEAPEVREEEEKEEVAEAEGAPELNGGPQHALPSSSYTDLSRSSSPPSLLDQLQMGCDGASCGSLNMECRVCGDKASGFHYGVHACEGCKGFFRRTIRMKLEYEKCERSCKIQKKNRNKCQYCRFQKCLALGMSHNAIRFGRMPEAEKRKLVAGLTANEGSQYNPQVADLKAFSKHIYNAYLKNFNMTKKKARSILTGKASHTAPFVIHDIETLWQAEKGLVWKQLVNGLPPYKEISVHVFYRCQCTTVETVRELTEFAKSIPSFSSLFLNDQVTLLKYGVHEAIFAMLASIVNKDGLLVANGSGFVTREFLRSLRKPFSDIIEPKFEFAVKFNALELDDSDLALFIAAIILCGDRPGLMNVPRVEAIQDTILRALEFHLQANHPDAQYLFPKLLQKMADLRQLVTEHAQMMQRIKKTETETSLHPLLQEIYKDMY
Sequence of human Retinoic Acid Receptor beta (RARb), RARB (gene 5915) (P10826 whole entry, looked up, the tested form may be a part): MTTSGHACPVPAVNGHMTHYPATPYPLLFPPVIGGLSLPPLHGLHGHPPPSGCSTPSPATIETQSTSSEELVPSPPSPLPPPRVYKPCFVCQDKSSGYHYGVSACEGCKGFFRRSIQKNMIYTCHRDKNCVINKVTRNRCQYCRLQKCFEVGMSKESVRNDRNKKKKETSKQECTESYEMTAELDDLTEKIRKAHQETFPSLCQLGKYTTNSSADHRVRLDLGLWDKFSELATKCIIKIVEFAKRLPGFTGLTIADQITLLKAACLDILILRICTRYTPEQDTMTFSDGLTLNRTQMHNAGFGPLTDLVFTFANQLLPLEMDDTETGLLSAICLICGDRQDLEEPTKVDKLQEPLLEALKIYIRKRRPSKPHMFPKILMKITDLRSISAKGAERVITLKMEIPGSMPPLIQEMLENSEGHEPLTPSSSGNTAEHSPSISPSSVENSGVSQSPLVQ

c1cc[c]([Sb]([c]2ccccc2)[c]2ccccc2)cc1
inactive: [1] | [2] | [4] | [5] | [6] | [7]
active: [3] 70.3 µM | [8] 23.5 µM | [9] 8.18 µM

c1ccc(-c2cccc(-c3ccccc3)c2)cc1
inactive: [1] | [2] | [4] | [5] | [6] | [14] | [8]
active: [3] 40.9 µM | [10] 4.68 µM | [11] 20 µM | [12] 20 µM | [13] 20 µM | [15] 13.2 µM

CN(C)c1ccc(N=O)cc1
active: [2] 6.42 µM | [3] 1.39 µM | [5] 44.6 µM
inactive: [1] | [4] | [6] | [7] | [16] | [8] | [17] | [18]

O=c1oc2ccccc2c(O)c1C(CC(O)c1ccc(-c2ccc(Br)cc2)cc1)c1ccccc1 (stereo unspecified)
inactive: [1] | [2] | [3] | [4] | [6] | [19]
active: [2] 48.4 µM | [3] 7.57 µM | [4] 40.9 µM | [5] 53.2 µM and 21.3 µM | [10] 12.7 µM | [11] 5.92 µM | [13] 16.9 µM | [6] 25.3 µM | [14] 27.2 µM | [15] 6.58 µM | [8] 3.95 µM and 676 nM | [9] 5.19 µM and 7.74 µM

C#C[C@]1(O)CC[C@H]2[C@@H]3CCC4=CC(=O)CC[C@]4(C)[C@H]3CC[C@@]21C
inactive: [1] | [2] | [3] | [4] | [5]

O=c1[nH]c2ccccc2n1C1CCN(CCCC(c2ccc(F)cc2)c2ccc(F)cc2)CC1
inactive: [1] | [2] | [4] | [5]
active: [3] 3.15 µM

N#Cc1ccncc1
inactive: [1] | [2] | [3] | [4] | [5] | [6] | [7] | [16] | [9] | [17]

OC(Cc1ccccc1Cl)(Cn1cncn1)C1(Cl)CC1 (stereo unspecified)
active: [5] 30 µM | [11] 16.5 µM | [9] 7.37 µM
not listed: [6] | [12] | [16] | [18] | [19]
inactive: all other assays above

O=C(Nc1ccc(Br)cc1)c1cc(Br)cc(Br)c1O
inactive: [1] | [2] | [7] | [17] | [19]
active: [3] 2.91 µM | [4] 5.3 µM | [5] 100 µM | [6] 4.97 µM | [8] 11.7 µM | [9] 4.69 µM

C[C@H]1C(=O)O[C@@H]2CCN3CC=C(COC(=O)[C@](C)(O)[C@]1(C)O)[C@H]23
inactive: [1] | [2] | [3] | [4] | [5] | [6] | [7] | [8] | [9]

O=[N+]([O-])c1ccc(Nc2ccccc2)cc1
not listed: [7] | [9] | [16] | [17] | [18] | [19]
inactive: all other assays above

Cc1ccc(OP(=O)(Oc2ccc(C)cc2C)Oc2ccc(C)cc2C)c(C)c1
active: [2] 25.9 µM | [3] 12.3 µM | [15] 6.87 µM | [8] 1.3 µM
not listed: [6] | [9] | [16] | [17] | [18] | [19]
inactive: all other assays above

N#Cc1ccc(Cl)cc1
not listed: [10] | [11] | [12] | [13] | [14] | [15] | [16] | [18]
inactive: all other assays above

N#CCCC(Br)(C#N)CBr (stereo unspecified)
active: [2] 33.4 µM | [4] 50 µM | [5] 52.8 µM | [10] 7.47 µM | [11] 5.36 µM | [12] 7.92 µM | [13] 8.6 µM | [14] 11 µM | [15] 1.28 µM
inactive: [1] | [3] | [6] | [8]

O=S(=O)(F)C(F)(F)C(F)(F)C(F)(F)C(F)(F)F
inactive: [1] | [2] | [3] | [4] | [5] | [6] | [7] | [8]

CCC(C)(C#N)N=NC(C)(C#N)CC (stereo unspecified)
not listed: [7] | [16] | [17] | [19]
inactive: all other assays above

O=S(=O)(c1ccc(Cl)cc1)c1cc(Cl)c(Cl)cc1Cl
inactive: [1] | [2] | [4] | [5] | [10] | [13] | [7] | [14]
active: [3] 10.4 µM | [11] 6.4 µM | [15] 5.2 µM | [8] 7.66 µM | [9] 1.25 µM

Oc1cccc(-c2ccccc2)c1
active: [3] 100 µM | [11] 20 µM | [13] 20 µM | [15] 27.2 µM | [8] 34.6 µM | [9] 26.1 µM
not listed: [12] | [16] | [17] | [19]
inactive: all other assays above
